Assay outcomes as filed in PubChem.
Most compounds without a hit are left out; they make up all but 3% or so of the library.
ALOX12 inh – Primary qHTS assay for inhibitors of human arachidonate 12S-lipoxygenase (ALOX12): Round 2; purified 12hLO, xylenol orange hydroperoxide absorbance; Potency, µM (doses to about 108 µM), actives largely listed as inhibitors; 580,000 tested, 1.1% active; AID 1671190, 2021; active = well fitted inhibition curve with a large enough effect; inconclusive = small, poorly fitted or top-dose-only effect, or another doubt; inactive = no such curve, though single readings can be large or run the other way
Target sequence (P18054 whole entry, looked up): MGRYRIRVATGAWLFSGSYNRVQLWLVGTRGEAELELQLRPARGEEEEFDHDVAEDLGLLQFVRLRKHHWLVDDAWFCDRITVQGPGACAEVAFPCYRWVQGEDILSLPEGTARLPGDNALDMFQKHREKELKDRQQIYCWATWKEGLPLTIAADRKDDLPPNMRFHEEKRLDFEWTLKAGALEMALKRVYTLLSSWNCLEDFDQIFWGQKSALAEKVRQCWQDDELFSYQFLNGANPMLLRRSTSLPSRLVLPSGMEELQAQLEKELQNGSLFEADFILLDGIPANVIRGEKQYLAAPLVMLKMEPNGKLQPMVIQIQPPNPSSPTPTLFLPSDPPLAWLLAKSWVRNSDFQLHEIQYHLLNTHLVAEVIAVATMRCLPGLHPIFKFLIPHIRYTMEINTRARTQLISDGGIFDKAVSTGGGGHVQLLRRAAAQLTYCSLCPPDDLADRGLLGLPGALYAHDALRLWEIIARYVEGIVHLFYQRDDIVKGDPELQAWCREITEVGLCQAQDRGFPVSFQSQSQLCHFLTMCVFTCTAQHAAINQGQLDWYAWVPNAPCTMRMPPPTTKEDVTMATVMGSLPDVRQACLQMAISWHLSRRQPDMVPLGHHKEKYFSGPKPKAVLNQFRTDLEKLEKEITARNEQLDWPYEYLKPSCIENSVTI
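Hydroperoxide product was detected by ferrous iron/xylenol orange as the 573 to 405 nm absorbance ratio. Arachidonic acid at 40 uM (final) was turned over for 30 min at room temperature by 150 nM human 12hLO, pH 7.0 Hepes buffer, after 15 min compound preincubation.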
LDHA block – qHTS assay for inhibitors of human lactate dehydrogenase. purified LDHA, NADH/diaphorase-resazurin fluorescence; stronger effect = lower value. activity change, % (values are at about 110 or 230 µM). L-lactate dehydrogenase A chain (Homo sapiens), P00338. 480,000 tested, 0.15% active; in the data active = activity change below about -30%; inconclusive = mostly about -25% to -30%
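Human LDH5 (2 nM) was incubated with 0.06 mM NADH and 0.2 mM pyruvate for 5 min at room temperature in Tris pH 7.4. Remaining NADH was coupled through diaphorase/resazurin, and resorufin fluorescence was read at 0 and 20 min.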
BCR signal inh – qHTS Assay to Find Inhibitors of Chronic Active B-Cell Receptor Signaling | AID 493014, 2011 | Potency, µM (highest dose often 46.1 µM), actives largely listed as inhibitors | 340,000 tested, 0.05% active | ABC-DLBCL IkBa-CBG/CBR reporter, luminescence ratio, 4 h; active = well fitted inhibition curve with a large enough effect in the signal ratio, with a control signal flat, not every such curve was filed as active; inconclusive = small, poorly fitted or top-dose-only effect, or effect the other way, or a change in a side signal; the % refers to the signal ratio
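TMD8 human ABC-DLBCL cells with doxycycline-inducible IκBα–green luciferase fusion and unfused red luciferase, in 0.5% FBS medium; compounds up to 46 uM, 4 h at 37C. Green/red luminescence ratio, filter-overlap corrected, fitted to concentration-response curves.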
KCNH2 3.1 block – qHTS for Inhibitors of KCHN2 3.1: Mutant qHTS. Potassium voltage-gated channel subfamily H member 2, brain isoform KCNH2 3.1 (human). U2OS KCNH2 3.1, thallium flux FluxOr; stronger effect = lower value. activity change, % (tested at about 1.8 µM). 340,000 tested, 0.95% active;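 active = maximum activity change below -70%; inconclusive = maximum activity change from -70% to -50%; inactive = maximum activity change above -50%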;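 note: thallium influx rate constant from kinetic fluorescence after stimulation buffer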
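FluxOr-based Tl+ influx in U2OS cells transduced with KCNH2 3.1 virus; rate constants normalized to DMSO controls.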
hERG WT inh – qHTS for Inhibitors of KCHN2 3.1: Wildtype qHTS; activity change, % at 1.84 µM; 340,000 tested, 0.37% active; Voltage-gated inwardly rectifying potassium channel KCNH2 (Homo sapiens), Q12809; U2OS, BacMam KCNH2, thallium flux FluxOr; stronger effect = lower value; AID 720551, 2013;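 active = maximum activity change below -70%; inconclusive = maximum activity change between -70% and -50%; inactive = maximum activity change above -50%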
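U2OS cells transduced with wild-type KCNH2 virus are loaded with FluxOr dye for 45 min, and thallium flux is measured in kinetic reads before and after stimulation buffer. Rate constants are normalized to DMSO controls.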
ClpP mod – qHTS Assay for Activators of ClpP; ATP-dependent Clp protease proteolytic subunit (Bacillus subtilis (strain 168)), P80244; purified B. subtilis ClpP, FRET peptide cleavage, 20 min; Potency, µM (top dose mostly 57.5 µM); 340,000 tested, 1.9% active; active = well fitted falling curve with a large enough effect; inconclusive = small, poorly fitted or top-dose-only effect; inactive = no such curve, though single readings can be large or run the other way; note: the source files actives as falling curves though it sought activators and does not explain the sign; nearly all actives have a fitted effect of over 65% in size
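ClpP 10 microg/mL final, pH 8 Tris/KCl buffer with BSA, glycerol, Tween-20; compound pinned in; FRET-FV substrate; RT 20 min; Ex320/Em430; ΔFRET vs ADEP 5.8 microM, DMSO, no enzyme.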
Of the large screens only hits and unclear results are named; the others gave an inactive call; ! = not active in a repeat.

O=[N+]([O-])c1ccc(C(O)CN2CCN(Cc3ccccc3)CC2)cc1 (stereo not given)	KCNH2 3.1 block -70.4 (no result: ClpP mod)
COC[C@H]1CCCN1c1ccc2c(c1)O[C@@H](COCc1ccccc1)CN([C@H](C)c1ccccc1)S2(=O)=O	ClpP mod 5.62µM (no result: BCR signal inh, KCNH2 3.1 block, hERG WT inh)
CC(=O)NCC(=O)N1Cc2ccccc2CC2(CCCN(CC3CCNC3)C2)C1 (stereo not given)	none (no result: LDHA block, BCR signal inh, KCNH2 3.1 block, hERG WT inh, ClpP mod)
COc1ccc(OC)c(/C=N/NC(=O)CCN2CCN(C(c3ccccc3)c3ccccc3)CC2)c1	ClpP mod 28.2µM
CCN(CC)c1ccc2cc(-c3nnc(-c4cccc(Cl)c4)o3)c(=O)oc2c1	ClpP mod 28µM (no result: BCR signal inh, KCNH2 3.1 block, hERG WT inh)
Cc1cc(-c2n[nH]c(=S)n2/N=C/c2ccc(Cl)c([N+](=O)[O-])c2)n[nH]1	ALOX12 inh 40µM
Cc1ccc(NC(=O)COC(=O)c2cc3ccccc3[nH]2)cc1C	ALOX12 inh inconclusive (no result: BCR signal inh, KCNH2 3.1 block, hERG WT inh, ClpP mod)
CCN(CC)c1ccc2cc(-c3nc(-c4ccccc4F)no3)c(=O)oc2c1	ClpP mod 25µM (no result: BCR signal inh, KCNH2 3.1 block, hERG WT inh)
C[C@H](c1ccccc1)N1C[C@H](COCc2ccccc2)Oc2cc(N3CCC[C@H]3CO)ccc2S1(=O)=O	ALOX12 inh 50.1µM (no result: BCR signal inh, KCNH2 3.1 block, hERG WT inh)
Cc1cc(C(c2ccc(C)o2)c2ccc(C)o2)c(O)c([N+](=O)[O-])c1	ALOX12 inh 35.5µM, BCR signal inh inconclusive
CC1CCN(c2oc(-c3ccc(COc4ccc(Cl)cc4)o3)nc2C#N)CC1	ClpP mod 25µM (no result: BCR signal inh, KCNH2 3.1 block, hERG WT inh)
COC(=O)C(=O)CC(=O)c1ccc2c(c1)OCO2	none (no result: BCR signal inh, KCNH2 3.1 block, hERG WT inh, ClpP mod)
Cc1nn(CC(=O)Nc2ccc(I)cc2)c(=O)c2ccccc12	ALOX12 inh inconclusive (no result: BCR signal inh, KCNH2 3.1 block, hERG WT inh, ClpP mod)
CCONC(=O)Cc1ccccc1C	ALOX12 inh inconclusive (no result: BCR signal inh, KCNH2 3.1 block, hERG WT inh, ClpP mod)
N#Cc1nc(-c2ccc(OCc3ccc(Cl)cc3)cc2)oc1N1CCCCC1	none (no result: ALOX12 inh, BCR signal inh, KCNH2 3.1 block, hERG WT inh)
COc1ccc(C(=O)Nc2cccc(NC(C)=O)c2)cc1Br	none (no result: BCR signal inh, KCNH2 3.1 block, hERG WT inh, ClpP mod)
CCCN(CCC)c1nc(-c2ccncc2)nc2ccccc12	none (no result: BCR signal inh, KCNH2 3.1 block, hERG WT inh, ClpP mod)
COc1ccc(-c2ccc3[nH]c4c(c3c2)CCN2C(=O)[C@@H]([C@H](C)O)[C@@H](N(C)C(=O)Nc3ccc(F)cc3)C[C@@H]42)cc1	ALOX12 inh inconclusive, LDHA block -31 (no result: BCR signal inh)
Cc1ccc(CNC(=O)CN2C(=O)NC(c3ccccc3Cl)C3=C2COC3=O)cc1 (stereo not given)	none (no result: LDHA block, BCR signal inh, KCNH2 3.1 block, hERG WT inh, ClpP mod)
O=C(CCN1CCCCC1)N/N=C/c1ccc(Br)cc1	KCNH2 3.1 block -75.1
CCOc1ccccc1NC(=O)C1CCCC1	hERG WT inh -83.7 (no result: BCR signal inh, ClpP mod)
CCOC(=O)c1ccc(N2NC(=O)/C(=C/c3ccc(OC(=O)c4ccco4)c(OC)c3)C2=O)cc1	ALOX12 inh 22µM, BCR signal inh inconclusive (no result: LDHA block, KCNH2 3.1 block, hERG WT inh, ClpP mod)
CC(c1nc2ccccc2[nH]1)n1c(=O)c(-c2cccs2)nc2ccccc21 (stereo not given)	ALOX12 inh inconclusive, ClpP mod 22µM (no result: BCR signal inh, KCNH2 3.1 block, hERG WT inh)
c1ccc(C(c2c[nH]c3ccccc23)c2c[nH]c3ccccc23)nc1	ALOX12 inh inconclusive
N#Cc1nc(-c2ccc(COc3ccc(Cl)cc3)o2)oc1N1CCCCC1	ClpP mod 28µM (no result: BCR signal inh, KCNH2 3.1 block, hERG WT inh)
CC(C)N1CCC(N2CCN(Cc3cn(C(C)C)c4ccccc34)CC2CCO)CC1 (stereo not given)	none (no result: LDHA block, BCR signal inh, KCNH2 3.1 block, hERG WT inh, ClpP mod)
COc1cccc(-c2nn(C)c3sc(C(=O)NCCc4cccc(C)c4)cc23)c1	none (no result: BCR signal inh, KCNH2 3.1 block, hERG WT inh)
Cc1cccc(OCc2ccc(-c3nc(C#N)c(N4CCN(c5ccccc5)CC4)o3)o2)c1	none (no result: BCR signal inh, KCNH2 3.1 block, hERG WT inh)
CCCC(C)C(=O)Nc1cccc(NC(C)=O)c1 (stereo not given)	KCNH2 3.1 block -92.5
CCc1ccc(-c2cn(C3CCCCC3)c(=S)[nH]2)cc1	ALOX12 inh 20µM (no result: ClpP mod)
Cc1ccc(NC(=O)C2=C(c3ccccc3)NC(=S)NC2c2ccc(C(C)C)cc2)cc1 (stereo not given)	ALOX12 inh inconclusive (no result: BCR signal inh, KCNH2 3.1 block, hERG WT inh, ClpP mod)
O=C(CN1CCC(n2nnc3cc(F)ccc32)CC1)Nc1ccc2c(c1)CCC2	ClpP mod 14.1µM
CCOc1cccc(C(c2c[nH]c3ccccc23)c2c[nH]c3ccccc23)c1O	ALOX12 inh 3.98µM (no result: BCR signal inh, KCNH2 3.1 block, hERG WT inh, ClpP mod)
Cn1nnnc1SCCNCc1ccccc1OCc1ccc(Cl)cc1	none
COc1ccc(-c2ccc(-c3noc(-c4ccccc4)n3)c(OC)n2)cc1	none
C(=N\N=C\c1ccccc1)/c1ccccc1	BCR signal inh inconclusive (no result: ClpP mod)
